Where a name gives a salt, the structure may show the parent alone. Values without a mark were called inactive.
test system: E18 rat cortical neuron-glia co-culture; assay: myelination (MBP fiber length per Olig2+ nucleus), % of 1 µM DAPT response (DMSO = 0) (% of DAPT); higher = more myelination, active = 50 or more; conditions: 1 µM; treatment time: 8 days (DIV5-DIV13)
Procedure, shortened: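 Myelination, expressed as continuous straight MBP fiber length per Olig2+ nucleus, was normalised to 0.1 % DMSO as 0 and a 1 µM positive control as 100. The cultures were primary E18 rat cortical co-cultures dissociated with papain and plated at 20,000 cells/well on poly-d-lysine/laminin-coated 96-well plates. They received library compounds at 1 or 5 µM in myelination medium between DIV5 and DIV13. Analysis covered four 10X fields per well in duplicate wells after 4 % paraformaldehyde fixation and immunostaining for MBP and Olig2 with DAPI.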

Q: With `CN1CCN(c2nc3cc(C(F)(F)F)ccc3n3cccc23)CC1` as the compound, how does the myelination read?
A: -2.34

Q: Which myelination does the source give for `COC(=O)[C@H](c1ccccc1Cl)N1CCc2sccc2C1` [Clopidogrel] here?
A: -6.76

Q: Which myelination does the source give for `CC1=C(/C=C/C(C)=C/C=C/C(C)=C\C(=O)O)C(C)(C)CCC1` [Isotretinoin] here?
A: -16.1

Q: Which myelination does the source give for `CC(=O)OCC(=O)[C@@]12OC3(CCCC3)O[C@@H]1C[C@H]1[C@@H]3CCC4=CC(=O)C=C[C@]4(C)[C@@]3(F)[C@@H](O)C[C@@]12C` [Amcinonide] here?
A: -11.8

Q: With `C[C@]12CC[C@@H]3c4ccc(O)cc4CC[C@H]3[C@@H]1CC[C@@H]2O` [Estradiol] as the compound, how does the myelination read?
A: -24.6

Q: How did the myelination turn out when `CC(=O)[C@@]1(O)CC[C@H]2[C@@H]3C[C@H](C)C4=CC(=O)C=C[C@]4(C)[C@@]3(F)[C@@H](O)C[C@@]21C` [Fluorometholone] was run?
A: -5.67

Q: `CC1(C)S[C@@H]2[C@H](NC(=O)[C@H](N)c3ccc(O)cc3)C(=O)N2[C@H]1C(=O)O` [Amoxicillin] was tested. Which myelination did it give?
A: -18.6

Q: How did the myelination turn out when `COc1cc(C(=O)NC2CCCNC2)cc(OC)c1OC` (stereo not given) [Troxipide] was run?
A: -15.3

Q: For `CC(Cc1ccccc1)(NC(=O)CN)c1ccccc1` (stereo not given) [Remacemide], which myelination is on record?
A: -12.4

Q: `Cc1cccc(C)c1NC(=O)C1CCCCN1C` (stereo not given) [Mepivacaine] was tested. Which myelination did it give?
A: -12.3

Q: How did the myelination turn out when `Clc1ccc2c(c1)CCc1cccnc1C2=C1CCNCC1` [Desloratadine] was run?
A: -12.9

Q: How did the myelination turn out when `CCCc1cc(=O)[nH]c(=S)[nH]1` [Propylthiouracil] was run?
A: -9.29

Q: For `COc1cc2nc(N3CCN(C(=O)c4ccco4)CC3)nc(N)c2cc1OC` [Prazosin], which myelination is on record?
A: -38.1

Q: For `CN/C(=N\CCSCc1nc[nH]c1C)NC#N` [Cimetidine], which myelination is on record?
A: -12.1

Q: For `CC(C)(C(=O)c1cccnc1)c1cccnc1` [Metyrapone], which myelination is on record?
A: -19.7

Q: `C=C[C@H]1CN2CC[C@H]1C[C@H]2[C@H](O)c1ccnc2ccc(OC)cc12` [Quinine] was tested. Which myelination did it give?
A: -1.48

Q: How did the myelination turn out when `COc1ccccc1N1CCN(CCCNc2cc(=O)n(C)c(=O)n2C)CC1` [Urapidil] was run?
A: -28.5

Q: How did the myelination turn out when `CCn1cc(C(=O)O)c(=O)c2cc(F)c(N3CCN(C)CC3)cc21` [Pefloxacin] was run?
A: -8.57

Q: `N[C@@H](C(=O)N[C@@H]1C(=O)N2C(C(=O)O)=C(CSc3c[nH]nn3)CS[C@H]12)c1ccc(O)cc1` [Cefatrizine] was tested. Which myelination did it give?
A: -4.14

Q: `CNS(=O)(=O)Cc1ccc2[nH]cc(CCN(C)C)c2c1` [Sumatriptan] was tested. Which myelination did it give?
A: -5.51

Q: For `c1ccc2c(c1)CCCC2C1=NCCN1` (stereo not given) [Tyzine], which myelination is on record?
A: -6.18

Q: Which myelination does the source give for `O=C1CC[C@@H](C(=O)N2CSC[C@H]2C(=O)O)N1` [Pidotimod] here?
A: -7.34

Q: Which myelination does the source give for `Nc1c2c(nc3ccccc13)CCCC2` [Tacrine] here?
A: -9.65

Q: `CCc1nc(N)nc(N)c1-c1ccc(Cl)cc1` [Pyrimethamine] was tested. Which myelination did it give?
A: 398 (active)

Q: Which myelination does the source give for `NC(N)=Nc1nc(CSCC/C(N)=N/S(N)(=O)=O)cs1` [Famotidine] here?
A: -13.8

Q: For `CCc1cc(C(N)=S)ccn1` [Ethionamide], which myelination is on record?
A: -1.99

Q: `CN1[C@@H](CC(=O)c2ccccc2)CCC[C@H]1C[C@H](O)c1ccccc1` [Lobeline] was tested. Which myelination did it give?
A: 2.9

Q: With `O=C(O)CCCc1ccccc1` [4-Phenylbutyric acid] as the compound, how does the myelination read?
A: 10.1

Q: How did the myelination turn out when `CO/N=C(\C(=O)N[C@@H]1C(=O)N2C(C(=O)O)=C(COC(N)=O)CS[C@H]12)c1ccco1` [Cefuroxime] was run?
A: -44.2

Q: `Cc1onc(-c2ccccc2)c1C(=O)N[C@@H]1C(=O)N2[C@@H]1SC(C)(C)[C@@H]2C(=O)O` [Oxacillin] was tested. Which myelination did it give?
A: -4.75

Q: How did the myelination turn out when `C[C@]12CC[C@@H]3c4ccc(OS(=O)(=O)O)cc4CC[C@H]3[C@@H]1CCC2=O` [Estrone sulfate] was run?
A: 3.23

Q: For `CC(c1cc2ccccc2s1)N(O)C(N)=O` (stereo not given) [Zileuton], which myelination is on record?
A: -6.73

Q: Which myelination does the source give for `CC(=O)NC[C@H]1CN(c2ccc(N3CCOCC3)c(F)c2)C(=O)O1` [linezolid] here?
A: -7.33

Q: `CC(=O)O[C@]1(C(C)=O)CC[C@H]2[C@@H]3C=C(C)C4=CC(=O)CC[C@]4(C)[C@H]3CC[C@@]21C` [Megestrol acetate] was tested. Which myelination did it give?
A: -33.5

Q: `C[C@](N)(Cc1ccc(O)c(O)c1)C(=O)O` [Methyldopa] was tested. Which myelination did it give?
A: 22.3
